LMP1 NFkB inh: EBV LMP1-driven NF-kappaB luciferase reporter inhibitors, primary screen, cell-based, luminescence, single point. LMP1-induced NF-kappaB luciferase reporter cells. inhibition, % at 12.5 µM. 0.69% of 350,000 active; in the data active = inhibition above about 41%;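 also: 0% = neutral control wells and 100% = reference inhibitor control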
Peg3 promoter: Peg3 promoter-driven luciferase inhibitors, primary screen, cell-based, HeLa, luciferase luminescence | HeLa PEG-Prom luciferase reporter, overnight | inhibition, % at 20 µM | 1.7% of 360,000 active;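 active = inhibition of at least 50% at 20 µM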
KKLEB cytotox: cytotoxicity in KKLEB CF airway cells, primary screen, cytotoxicity control for CF NF-kB inhibitor project, cell-based, uHTS, fluorescence assay plates; KKLEB CF airway cells viability, ATPlite luminescence, overnight; active compounds read low; cells stimulated with P. aeruginosa culture filtrate; 0.36% of 360,000 active; AID 602141, 2011; activity change (cytotoxicity), % at 5 µM;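 active = corrected activity change at or below -50% at 5 µM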
HIF-2a inh: HIF-2a reporter inhibitors, primary screen, luminescence, 786-0 RCC cells. inhibition, % at 18.8 µM. 0.72% of 360,000 active. 786-0 RCC cells HIF-2a reporter, luciferase luminescence, overnight. AID 624352, 2012;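 active = inhibition of the luminescence signal of 40% or more relative to plate controls, in a single-dose primary screen at 18.75 µM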
Shn3 inh set2: reduction of Shn3 3'UTR firefly luciferase signal, primary screen, Schnurri-3 inhibitor project, cell-based, Clone20 osteoblasts, set 2; 0.52% of 360,000 active; inhibition, % at 12.5 µM; Clone20 osteoblast Shn3 3'UTR firefly luciferase, 24 h; AID 588674, 2011;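 active = mean inhibition of at least 75% with every replicate also reaching 75%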;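 also: 0% = median of neutral control wells and 100% = pilot-screen positive control compound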
CF NFkB inh: inhibitors of PAF-induced NF-kB signaling, primary screen, cell-based, GFP fluorescence, uHTS. AID 588850, 2011. inhibition, % at 5 µM. 0.86% of 360,000 active. KKLEB NF-kB-GFP reporter, GFP fluorescence overnight;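 active = at least 50% inhibition at 5 µM, scaled per plate between neutral and stimulator controls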;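 also: PAF is a Pseudomonas aeruginosa culture filtrate used as stimulus; plate controls were PAF-stimulated DMSO wells for no effect and unstimulated DMSO wells for full effect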
The depositor's hits bear a star; ? = inconclusive; nt = no result shown. Most compounds without a hit are left out; they make up all but 2.9% or so of the library.

SMILES | LMP1 NFkB inh | Peg3 promoter | KKLEB cytotox | HIF-2a inh | Shn3 inh set2 | CF NFkB inh
CC1Sc2ccc(S(=O)(=O)N3CCC(C(=O)Nc4cccc(Cl)c4)CC3)cc2NC1=O (centres undefined) | 6 | 10 | 14 | -12 | 90* | 7
CCC1CCCCN1CCCNC(=O)c1ccc2c(c1)NC(=O)CS2 (centres undefined) | -9 | 7 | -1 | 7 | 24 | 6
COc1cc(/C=C/C(=O)c2ccc(Cl)s2)cc(OC)c1O | 31 | 52* | -23 | 27 | -3 | 42
CCCCn1c(N)c(N(CC(C)C)C(=O)C2CCN(S(=O)(=O)c3ccc(F)cc3)CC2)c(=O)[nH]c1=O | 3 | 16 | 5 | 13 | -15 | -11
CC(NS(=O)(=O)c1ccc(F)cc1)C(=O)Nc1ccc2c(c1)OCCO2 (centres undefined) | -6 | 9 | -6 | -2 | -10 | -4
CCN(CC)S(=O)(=O)c1ccc(N2CCOCC2)c(NC(=O)c2cc(-c3ccccn3)nc3ccccc23)c1 | 13 | 62* | -89* | -5 | 19 | 97*
CN1CCN(C(=O)CCN2C(=O)/C(=C/c3cccc(Br)c3)SC2=S)CC1 | -12 | 77* | 10 | 8 | -65 | 28
O=C1ON=C(c2ccccc2)/C1=C/c1ccc(-c2ccccc2[N+](=O)[O-])o1 | -7 | 103* | -18 | 98* | ? | 40
Cc1cc(Cl)n2c(nc3ccccc32)c1C#N | 0 | 103* | -31 | -24 | 80 | 64*
Cc1ccc(S(=O)(=O)N2CCN(CC(=O)N/N=C\c3ccc(Cl)c([N+](=O)[O-])c3)CC2)cc1 | 6 | 69* | -2 | 25 | 0 | -11
O=C(Cc1ccccc1)Nc1ncnc2c1C(c1ccccc1)c1c(ccc3ccccc13)O2 (centres undefined) | 13 | 53* | -13 | 21 | 25 | 18
CS(=O)(=O)n1nc(C(=O)N2CCOCC2)nc1N | 1 | 2 | -3 | 4 | 12 | 8
CCNC1=C(Cl)C(=O)c2ccccc2C1=O | 0 | -1 | -11 | 67* | 11 | 6
CC(=O)c1ccc(-c2nc3c4ccccc4ccn3c2C(C)=O)o1 | 77* | -106 | -17 | -107 | -7 | -16
O=C(CN1C(=O)S/C(=C\c2ccccc2)C1=O)Nc1cc([N+](=O)[O-])ccc1O | -10 | -21 | 14 | -10 | 3 | 9
CS/C(=N\S(=O)(=O)c1ccccc1)c1ccccc1 | 8 | -1 | 0 | 13 | 13 | 11
CCNS(=O)(=O)c1ccc2c3c(cccc13)C(=O)N2 | -3 | 0 | 1 | 6 | 1 | -1
CC(=Nc1ccccc1)C1=C(O)C(Cc2ccccc2)NC1=O (centres undefined) | -3 | -245 | -15 | -152 | 9 | 43
COc1ccccc1C1(CC(=O)O)CCOC(C)(C)C1 (centres undefined) | 68* | -3 | 3 | 10 | -9 | 12
O=C(CSC1=NS(=O)(=O)c2ccccc21)Nc1ccccc1 | -16 | 71* | 3 | -52 | -23 | 12
CCCCCCCN1C2=NCCCN2c2ccccc21 | 3 | 17 | -11 | 10 | 87* | 9
CCC(C)C(NC(=O)[C@@H](NC(=O)c1ccccc1F)C(C)C)C(=O)OC (some centres undefined) | 0 | 9 | 4 | 16 | 2 | 2
COc1ccc(NC(=O)CSc2nc(C)c3c(c2C#N)CCCC3)cc1 | 10 | -22 | 8 | 0 | 12 | 5
CCc1cc2c(-c3ccccc3)cc(=O)oc2cc1OCC(C)=O | 1 | 11 | 0 | -9 | 2 | 4
Cn1cncc1C#Cc1c(C=O)n(C)c2ccccc12 | -3 | 16 | 5 | 12 | -14 | -32
SMILES | LMP1 NFkB inh | Peg3 promoter | KKLEB cytotox | HIF-2a inh | Shn3 inh set2 | CF NFkB inh
CN(C)c1ccc(Nc2nc(N)c([N+](=O)[O-])c(N3CCOCC3)n2)cc1 | 3 | 52* | -10 | -23 | 31 | 16
CN(C(=O)c1cccc(NC(=O)Cc2ccc(NC(=O)C3CCN(C(=O)C4CCCC4)CC3)cc2)c1)C1CC1 | -5 | -3 | 5 | -2 | 1 | 21
Oc1ccc2sc(-c3ccccc3O)c(-c3ccc(OCCN4CCCCC4)cc3)c2c1 | nt | nt | nt | -3 | nt | nt
COc1cc(/C=N/NC(=O)CCN2CCCCC2)ccc1O | -6 | 4 | -3 | 6 | -15 | -10
COc1ccc(C(=O)C=Cc2ccc(OCc3ccccc3)c(OC)c2)cc1OC | 0 | 80* | -16 | 21 | 0 | 0
O=[N+]([O-])c1ccc(S(=O)(=O)c2cccc(C(F)(F)F)c2)nc1 | 76* | 100* | -39 | 52* | nt | 89*
NS(=O)(=O)c1ccc(CNC(=O)C(c2ccccc2)c2ccccc2)cc1 | -4 | 13 | -4 | 8 | -6 | 6
O=C(O)/C=C/c1ccc2ccccc2n1 | 76* | -5 | -11 | 9 | -8 | 2
Cc1ccc(S(=O)(=O)NC(C(=O)O)c2ccccc2)cc1 (centres undefined) | 2 | -4 | -1 | 10 | -20 | 4
Cc1ccccc1NC(=O)CCS(=O)(=O)c1cccc2nonc12 | -1 | 6 | -2 | 3 | -8 | 2
CN(C)c1ccc(C2/C(=C(/O)c3ccc(Br)cc3)C(=O)C(=O)N2C)cc1 (centres undefined) | 7 | 16 | 1 | 49* | 25 | -5
CCOc1cccc(/C=N/NC(=O)c2cc(-c3cccn3C)n[nH]2)c1O | 16 | 40 | 10 | -38 | 88* | -8
NS(=O)(=O)c1cc(C(=O)OCC(=O)Nc2ccc3[nH]c(=O)[nH]c3c2)ccc1Cl | -7 | 4 | 16 | 1 | -3 | -14
CS(=O)(=O)Nc1ccc(C2=NN(S(C)(=O)=O)C(c3ccccc3)C2)cc1 (centres undefined) | 66* | -60 | 12 | -66 | -9 | -4
Cc1ccc(C(=O)/C=C/c2ccc(-c3ccc(C)cc3)o2)cc1 | -15 | 74* | 0 | 20 | 92* | 2
Cn1nnnc1SCc1nc2scc(-c3ccccc3)c2c(=O)[nH]1 | -3 | 2 | -5 | -42 | 10 | -6
CN(C(=O)CSc1nc(-c2cccs2)nc2ccccc12)C1CCS(=O)(=O)C1 (centres undefined) | 1 | 17 | -3 | 2 | 84 | -30
